Nine compounds from PubChem BioAssay AID652106 (National Center for Advancing Translational Sciences (NCATS), 2013) can be followed below.

The campaign covered roughly 370,000 compounds. About 500 (0.14%) were called active. Another 2% or so got no clear call; they are omitted. This is one part of a sample in which actives are shown more often than they occur. A number with no mark means an inactive call. Calls follow the shape of the dose curve; as a rule, active = well fitted activation curve with a large enough effect; inconclusive = small, poorly fitted or top-dose-only effect; inactive = no such curve, though single readings can be large or run the other way.
Potency is read from the fitted curve at half-maximal effect.

This experiment can be described thus: qHTS of alpha-syn Inhibitors. Also: nearly all actives have a fitted effect of over 65% in size. As to growth rescue (activation): % of control where 0% means no effect. The following applies: Yeast expressing alpha-synuclein, BacTiter-Glo, 24 h; Potency: growth rescue; series mostly up to 46.1 µM; growth rescue (activation): at the top concentration. The text has this: The goal of this project is to identify new chemical probes capable of reversing the toxicity associated with the Parkinson disease-related protein, alpha-synuclein. Compounds will be selected on their ability to restore growth in yeast cells expressing toxic levels of alpha-synuclein. These compounds will provide a complementary approach to deciphering the tangled mechanisms of toxicity and protection that we have uncovered through genome-wide genetic screens and are beginning to uncover in a large-scale proteomics analysis with mass spectroscopy. To this end, a miniaturized assay was developed to be screened against the Molecular Libraries Small Molecule Repository (MLSMR) to discover alpha-synuclein inhibitors. Please note that in the set-up this yeast-based assay compounds that inhibit as alpha-syn, have a read-out as activators. NIH Chemical Genomics Center [NCGC] NIH Molecular Libraries Probe Centers Network [MLPCN] MLPCN Grant: NS060957 Assay Submitter (PI): Susan Lindquist, Whitehead Institute/MIT
Dispense 2.5 microL yeast galactose medium per 1536-well plate, pin compound, dispense 2.5 microL alpha-synuclein expressing yeast in galactose medium at OD600=0.02 (pregrown in raffinose medium to mid-log phase) per well, incubate for 24 hr at 30 deg C, and cell growth will be measured using 5 microL of Bactiter/Glo reagent to entire plate and read using Luminescence Protocol in ViewLux.
(In general: In qHTS, concentration-response curves come from the screen itself.)
In the case of `O=C(NCC1=C(c2ccc3ccccc3c2)C[C@@H]2CC[C@H]1N2Cc1ccco1)c1cccs1`, the Potency is 3.55 µM (active).

Turning to `c1ccc(Cc2nn3c(Cn4cnc5ccccc54)nnc3s2)cc1`, the “growth rescue (activation)” value was -33.2%.

As for `O=C(O)/C=C/c1ccc2c(c1)OCO2`, the “growth rescue (activation)” value was 6.25%.

As for `C[C@@H]1C[C@@H]2O[C@H]2/C=C\C=C\C(=O)Cc2c(Cl)c(O)cc(O)c2C(=O)O1`, the Potency was 7.94 µM (active).

In the case of `Cc1ncoc1C(=O)NCC1=C(c2cccc3ccccc23)C[C@@H]2CC[C@H]1N2Cc1ccco1`, the “growth rescue (activation)” value is 24.8%.

Regarding `CC(=O)NCC1=C(c2ccc3ccccc3c2)C[C@@H]2CC[C@H]1N2Cc1ccco1`, the “growth rescue (activation)” value was -5.06%.

For the compound `N#Cc1c(Cl)c(Cl)c(Cl)c(C#N)c1Cl`, the “growth rescue (activation)” value was -87.2%.

On to `COc1ccc(NC(=O)Nc2cccc3cccnc23)cc1`, for which the “growth rescue (activation)” value is -35.2%.

Turning to `CC(=O)c1c(O)c(C)c(O)c(Cc2c(O)c3c(c(C(=O)/C=C/c4ccccc4)c2O)OC(C)(C)C=C3)c1O`, the Potency result is “inactive”.
